High-throughput results: PubChem, National Center for Advancing Translational Sciences (NCATS)
TR SRC2 fluor cs = alters Texas Red total fluorescence, flagging assay interference; AID 1479; TRb/SRC2 Texas Red total fluorescence interference; Potency, µM (titrated, usually from 106 µM), for inactives: at the top dose fluorescence change, negative = quenching; 280,000 tested, 0.29% active; active = well fitted curve in either direction with a large enough effect; inconclusive = small, poorly fitted or top-dose-only effect
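Flags fluorescent or light-absorbing compounds by total fluorescence, S + 2P, at 555 nm excitation and 632 nm emission. Mixture: 20 nM Texas Red SRC2 peptide, 0.6 uM human TRb LBD, 1 uM T3, 5% DMSO; compound exposure 5 h at ambient temperature.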
TRb-SRC2 inh = disrupts binding of human TR beta to SRC2; 280,000 tested, 0.065% active; TRbeta-SRC2 peptide binding, fluorescence polarization; receptor liganded with 1 µM T3; P10828; AID 1469; Potency, µM (doses to about 106 µM), inactives show top-dose activity change, negative = inhibition, most hits filed as inhibitors;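 note: plate controls were bound peptide for no effect and peptide without receptor for full effect; nearly all actives have a fitted effect of over 50% in size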
Target sequence (P10828 whole entry, looked up): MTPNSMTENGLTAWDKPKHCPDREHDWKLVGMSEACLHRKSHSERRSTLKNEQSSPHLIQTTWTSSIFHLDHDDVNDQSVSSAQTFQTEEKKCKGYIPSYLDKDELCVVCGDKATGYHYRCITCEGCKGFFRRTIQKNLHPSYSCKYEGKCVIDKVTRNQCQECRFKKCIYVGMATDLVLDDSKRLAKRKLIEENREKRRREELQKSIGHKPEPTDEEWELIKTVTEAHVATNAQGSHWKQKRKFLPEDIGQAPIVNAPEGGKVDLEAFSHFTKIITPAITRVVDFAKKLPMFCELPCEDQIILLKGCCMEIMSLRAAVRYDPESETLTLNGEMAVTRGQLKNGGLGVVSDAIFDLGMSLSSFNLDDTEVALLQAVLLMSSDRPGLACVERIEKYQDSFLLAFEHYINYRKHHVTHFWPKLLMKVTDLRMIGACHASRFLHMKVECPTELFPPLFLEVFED
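Decrease in fluorescence polarization of 20 nM Texas Red SRC2 coactivator peptide flagged inhibition of its binding to 0.6 uM TRb LBD; 1 uM T3 included, incubation 5 hr, ex 555/em 632 nm.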
Tau fluor counter = counter-screen for tau fibril formation inhibitors | tau K18 P301L Alexa594 fluorescence, heparin fibrillization | Potency, µM (series often up to 57.7 µM), for inactives: at the highest dose activity change, negative = decrease | 280,000 tested, 0.93% active; note: nearly all actives have a fitted effect of over 55% in size
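Human tau K18 P301L (15 uM unlabeled, 0.24 uM Alexa 594-labeled) in 100 mM sodium acetate pH 7 with 20 uM heparin, 6 hr at 37 C. ThT 30 uM added, 1 hr ambient; Alexa 594 FP and total fluorescence read at 555/632 nm.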
Tau fibril FP = tau fibrillization inhibition (FP); Potency, µM (doses to about 57.7 µM), for the others: at the top dose activity, negative = inhibition, most hits filed as inhibitors; K18 P301L tau heparin fibrillization, Alexa594 FP, 6 h; AID 1468; 280,000 tested, 0.39% active; note: nearly all actives have a fitted effect of over 55% in size
Target sequence (P10636 561-689 P618L limits assumed): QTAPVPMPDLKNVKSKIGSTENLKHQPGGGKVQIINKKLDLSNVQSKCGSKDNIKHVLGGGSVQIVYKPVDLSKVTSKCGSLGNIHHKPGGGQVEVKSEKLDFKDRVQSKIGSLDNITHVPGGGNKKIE
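Human tau K18 […] P301L fragment, 15 uM unlabeled plus 0.24 uM Alexa 594-labeled tau (final), with compound and 20 uM heparin in 100 mM sodium acetate pH 7; 6 hr at 37 C, then Alexa 594 FP read.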
Tau fibril ThT = tau fibrillization inhibition (ThT binding) | P10636 | recombinant tau K18 P301L (four-repeat tau fragment), heparin-induced fibrillization, ThT fluorescence | Potency, µM (top dose mostly 57.4 µM), for inactives: at the top dose activity, negative = inhibition, most hits filed as inhibitors | 270,000 tested, 2.1% active; note: nearly all actives have a fitted effect of over 55% in size
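Heparin-induced (20 uM) aggregation of recombinant human K18 P301L tau, 15 uM unlabeled with 0.24 uM labeled, pH 7 acetate buffer, 6 hr at 37 C with compound. Fibrils quantified by 30 uM ThT fluorescence after 1 hr ambient incubation.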
Starred values were filed as active, the others as inactive; ? = inconclusive; nt = not tested or not shown; [ ] = another dose, or the depositor's remark. Rows were chosen to be rich in hits. Some 3.1% of all compounds tested hit in one or more screens of this group. Unless noted, calls come from the whole dose curve; as a rule, active = well fitted curve in the direction sought with a large enough effect; inconclusive = small, poorly fitted or top-dose-only effect, or another doubt; inactive = no such curve, though single readings can be large; an effect the other way counts as inactive or inconclusive. Unless noted, % is set by controls: 0 for no effect and ±100 for the full control effect; potency is the fitted concentration of half-maximal effect.

SMILES	TR SRC2 fluor cs	TRb-SRC2 inh	Tau fluor counter	Tau fibril FP	Tau fibril ThT
Clc1ccc(/C=N/c2c(-c3ccc(Cl)cc3)nc3n2CCS3)cc1	-1%	1%	?	15%	?
CC1CCCC/C1=N\Nc1ccc(S(N)(=O)=O)cc1[N+](=O)[O-] (stereo not given)	-1%[53 µM]	-6%[53 µM]	-9%	11%	16µM*
Cc1c2cnn(CC(=O)NC(C)C)c(=O)c2c(C)n1Cc1cccc(Cl)c1	-1%	9%	-3%	-3%	3%
O=C1C(Cl)=C(NCCN2CCOCC2)C(=O)c2ncccc21	-16%	?	?	?	13µM*
COc1cc(/C=C2\SC(c3ccccc3)=NC2=O)cc(Cl)c1O	-2%	-2%	?	?	4.5µM*
N#C/C(=C\c1c[nH]c2ccccc12)C(=O)c1ccc(O)c(O)c1	-15%	7%	16µM*[quencher]	4%	10µM*
N#Cc1c(N)nc2c(c1-c1ccc3c(c1)OCO3)CCCCCC2	1%	-20%	-7%	-11%	-8%
CCCOC(=O)c1ccc(Oc2c(-c3ccc(OCC)cc3O)n[nH]c2C)cc1	0%	8%	7.9µM*[quencher]	?	-13%
CC[C@@H]1Cn2c(c3nc(-c4cc(Cl)cc(Cl)c4Cl)nc-3n(C)c2=O)N1	-1%	0%	-27%	-2%	-23%
CCOC(=O)CSc1c(-c2cccs2)[nH]c2ccccc12	-2%	8%	8.9µM*[quencher]	?	?
CN(C(=O)c1c[nH]c2ccc(S(=O)(=O)Nc3cccc(C(F)(F)F)c3)cc2c1=O)C1CCCCC1	-3%	-3%	-28%	2%	-7%
CC(C)S(=O)(=O)C1=NSC2=NC(=O)/C(=C\c3ccc(-c4cccc(C(=O)O)c4)o3)C(=N)N21	0%	-2%	17%	10%	17%
CCC(=O)Nc1ccc(-c2nnc3c4ccccc4c(C)nn23)cc1	0%	-2%	-8%	?	-14%
Cc1cc(/C=N/Nc2ccc([N+](=O)[O-])cn2)c(C)n1-c1ccccc1	-2%	-8%	?	8%	3.5µM*
C/C=C/C/C=C\CCCCCCCCOC(C)=O	1%[201 µM]	-1%[201 µM]	nt	nt	nt
CCc1ccc(NC(=O)C(=O)NCC(c2cccnc2)N2CCc3ccccc3C2)cc1 (stereo not given)	?	-11%	?	-10%	?
CCCCOc1ccccc1C(=O)Nc1nonc1-c1ccccc1	-1%	2%	-8%	11%	-8%
C/C(CC(=O)N1CCN(C=O)CC1)=N\NC(=O)c1ccc([N+](=O)[O-])cc1	-4%	1%	12%[2.34 µM]	-13%	-9%
Cc1cccc(C)c1Nc1c(-c2ccc(O)cc2)nc2sccn12	3%	1%	?	11%	?
COCCCNC(=O)c1cc2cc(Br)ccc2oc1=O	-2%	-4%	3%	-3%	1%
CCOC(=O)C(NC(C)=O)(N1CCOCC1)C(F)(F)F (stereo not given)	2%	2%	-7%	?	?
COC1=C/C(=C/c2c(O)c(C#N)c3ccccn23)C=CC1=O	1%	0%	-21%	-11%	14µM*
CC1Cc2ccccc2N1S(=O)(=O)c1nnc(NC(=O)c2ccccc2Br)s1 (stereo not given)	4%	-3%	?	-3%	13µM*
CCC1CN(C(=O)N2CCC(C(=O)NCCC3=CCCCC3)CC2)c2cc(C)ccc2O1 (stereo not given)	0%	-7%	-13%	13%	-14%
CCOc1cc(Br)cc(C2NC(=O)c3c(sc4c3CCN(C)C4)N2)c1O (stereo not given)	-6%	1%	-20%	-12%	16µM*
SMILES	TR SRC2 fluor cs	TRb-SRC2 inh	Tau fluor counter	Tau fibril FP	Tau fibril ThT
COc1ccccc1NC(=O)CSc1nc2c(oc3ccccc32)c(=O)n1-c1ccccc1F	-16%	3%	-16%	?	-7%
O=C(O)c1cccc(Cn2c(Cl)c(/C=N/NC(=O)c3cc4ccccc4cc3O)sc2=O)c1	-6%	15%	?	?	20µM*
Nc1c(Cl)ncnc1N/N=C/c1ccc2ccccc2n1	-6%	0%	-30%	10%	4µM*
O=C1/C(=C/c2ccccc2[N+](=O)[O-])COc2ccccc21	-1%	4%	?	?	13µM*
Cc1ccc(-n2c(C)cc(/C=N/Nc3ccc([N+](=O)[O-])cn3)c2C)cc1	1%	-1%	?	6%	2µM*
CC(C)(C)OC(=O)NC(Cc1ccccc1)C(O)c1ccco1 (stereo not given)	-2%	-4%	nt	nt	nt
COc1ccc2[nH]cc(CCNc3nc(-c4ccc(C(=O)N(C)C)cc4)nc4ccccc34)c2c1	-10%	4%	16µM*[quencher]	3%	?
COc1ccc(NC(=O)Cc2ccc(C)cc2)c([N+](=O)[O-])c1	-2%	1%	-18%	-6%	-12%
Cc1cc(/C=C\c2ccc3cc(N(C)C)ccc3[n+]2C)c(C)n1-c1ccccc1	14µM*[fluorescent]	?	nt	nt	nt
Cn1nnnc1SCCCNCc1ccc(-c2ccc(F)c(Cl)c2)o1	-3%	-9%	-15%	-5%	-7%
CCCCOc1ccc(-c2c(C#N)c(N)nc(SCC(N)=O)c2C#N)cc1	1%	1%	?	22µM*	-11%
CCCCn1c(N)c(-c2nc3ccccc3s2)c2c([N+](=O)[O-])nn(CC)c(=O)c21	-2%	1%	?	15%	?
COc1ccc(Oc2nc3c(c(=O)n(C)c(=O)n3C)n2Cc2ccc(Cl)cc2Cl)cc1	-3%	11%	-3%	-2%	?
c1ccc2c(c1)[nH]c1c(N3CCCC3)ncnc12	-4%	-5%	-3%	13%	-20%
Cc1ccc(C)c(CN2C(=O)c3ccccc3S(=O)c3ccc(C(=O)NCc4ccccc4)cc32)c1 (stereo not given)	-2%	-7%	-23%	?	-2%
C=CCNC(=S)N1CCN(c2ccc([N+](=O)[O-])cc2)CC1	-6%	-1%	-10%	1%	13µM*
Cc1nn(-c2ccccc2)c(N)c1N=Nc1ccc2ccccc2c1	-2%	2%	16µM*[quencher]	1%	5µM*
COc1ccc(N(C)C(=O)c2cc(S(=O)(=O)N3CCc4ccccc43)cn2C)c(OC)c1	0.016µM*[quencher]	-20%	?	13%	-14%
CCCC12CN3CC(CCC)(CN(C1)C3c1ccccc1)C2=O (stereo not given)	-1%	3%	-8%	4%	-7%
CC1=C(C(=O)Nc2ccc(C)cc2C)C(c2ccccc2F)n2nc(SCC(=O)c3ccc(C)cc3)nc2N1 (stereo not given)	0.032µM*[quencher]	-18%	27%	?	?
C/C(=C\C(=O)c1ccccc1)Nc1ccc(O)cc1	-15%	?	?	7%	?
COc1ccc(C(=O)N(c2ccc(C)cc2)S(=O)(=O)c2ccc(C)cc2)cc1	-1%	7%	-24%	-9%	3%
CN1CCc2c(sc3c2C(=O)NC(c2ccccn2)N3)C1 (stereo not given)	45µM*[fluorescent]	10µM*	25%	?	-16%
